Results filed as inconclusive are left out. Active and inactive are the calls of the source. How the source made its calls: active means hit-call score of the fitted dose curve at least 0.9, where 1 is the maximum; inconclusive means response in the unintended direction; inactive means score below 0.9.

One test is described as follows: Tanguay_ZF_120hpf_PFIN_legacy: (Legacy) Oregon State University Tanguay Lab 120 Hour Post-fertilization zebrafish Assay for Pectoral Fin Malformation (AID 2283648).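 Further: each larva judged yes or no for fin defect by brightfield with dead larvae skipped.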 In outline: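 Binary pectoral fin malformation call at 120 hpf by brightfield microscopy; 5D wild-type zebrafish, chorion removed at 4 hpf, one embryo per well from 6 hpf, static exposure at 28C; DMSO (0.64% final) as baseline.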
`CCc1cc(C2=C(C(=O)O)N(c3ccccc3C(F)(F)F)S(=O)(=O)c3ccccc32)cc2c1OCO2`: the compound was classed as inactive.

Take `CC(=O)S[C@H](C(=O)N[C@H]1Cc2ccccc2[C@H]2CCC[C@@H](C(=O)O)N2C1=O)C(C)C`: the result was inactive.

For `NC(=Nc1ccccc1)Nc1ccccc1`, the outcome was inactive.

`COC(=O)CCC(=O)OC`: the compound was called inactive.

Regarding `CN(C)C(=O)NC1(c2ccccc2)CCN(CCC[C@]2(c3ccc(Cl)c(Cl)c3)CCCN(C(=O)c3ccccc3)C2)CC1`, the compound was classed as inactive.

As to `Oc1ccccc1O`, the compound was called inactive.

For `CCCCC(CC)CO` (centres undefined), the outcome was inactive.

On to `Cc1c(C)c2c(c(C)c1O)CCC(C)(COc1ccc(CC3SC(=O)NC3=O)cc1)O2` (centres undefined), for which the compound was classed as inactive.

Turning to `CCCC[C@H]1CN(CC2CCOCC2)C(=O)OC12CCN(C1(C)CCN(C(=O)c3c(C)ncnc3C)CC1)CC2`, the outcome was inactive.

On to `CCCCc1nc2cccnc2n1Cc1ccc(-c2ccccc2-c2nnn[nH]2)cc1`, for which the compound was called inactive.

Turning to `Oc1ccc(O)cc1`, the compound was classed as inactive.

On to `CCCCCCC(CCCCCCCCCCC(=O)OCC(COC(C)=O)OC(C)=O)OC(C)=O` (centres undefined), for which the compound was called inactive.

Regarding `O=C(O)CN(CC(=O)O)CC(=O)O`, the compound was called inactive.

Take `S=c1[nH]c2ccccc2s1`: the AC50 was 10.4 µM (active).

In the case of `CS(=O)(=O)c1ccc([C@@H](C[C@H]2CCC(=O)C2)C(=O)Nc2cnccn2)cc1Cl`, the compound was classed as inactive.

In the case of `CCc1nc(N)nc(N)c1-c1ccc(Cl)cc1`, the result was inactive.

Consider `COC(=O)[C@H]1[C@H]2C[C@@H]3c4[nH]c5cc(OC)ccc5c4CCN3C[C@H]2C[C@@H](OC(=O)c2cc(OC)c(OC)c(OC)c2)[C@@H]1OC`, for which the compound was called inactive.

Take `CCOCCOCCO`: the compound was classed as inactive.

For the compound `CN(C)CCCN(C)CCCN(C)C`, the outcome was inactive.

With `O=[Si]=O`, the compound was classed as inactive.

With `CCC(C)N(C)C(=O)c1cc2ccccc2c(-c2ccccc2Cl)n1` (centres undefined), the result was inactive.

Consider `O=C(O)c1[nH]n(-c2ccc(S(=O)(=O)O)cc2)c(=O)c1N=Nc1ccc(S(=O)(=O)O)cc1`, for which the result was inactive.

For `CN(C)CCCN1c2ccccc2Sc2ccc(Cl)cc21`, the result was inactive.

As to `COC(=O)CCCC(=O)OC`, the call was inactive.

As for `CC1(C)C(=O)NC(=O)N1CO`, the compound was classed as inactive.

`Cc1ccc(C(C)(C)C)c(O)c1`: the outcome was inactive.

On to `CCCCCCCCCCCCCCOS(=O)(=O)O`, for which the AC50 is 16.8 µM (active).

Consider `COc1ccc(OC(F)(F)F)cc1CN[C@H]1CCCN[C@H]1c1ccccc1`, for which the result was inactive.

A short description of a further test: Tanguay_ZF_120hpf_CFIN_legacy: (Legacy) Oregon State University Tanguay Lab 120 Hour Post-fertilization zebrafish Assay for Caudal Fin Malformation (AID 2283649). In outline: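 Dechorionated 5D wild-type zebrafish, static exposure 6–120 hpf, 28C, sealed and dark, 0.64% v/v DMSO final. Binary fin-malformation call at 120 hpf, brightfield; gain of signal vs DMSO baseline.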
Take `CCc1cc(C2=C(C(=O)O)N(c3ccccc3C(F)(F)F)S(=O)(=O)c3ccccc32)cc2c1OCO2`: the call was inactive.

As for `O=C1c2c(O)cccc2Cc2cccc(O)c21`, the compound was classed as inactive.

Turning to `NC(=Nc1ccccc1)Nc1ccccc1`, the outcome was inactive.

Regarding `COC(=O)CCC(=O)OC`, the result was inactive.

In the case of `CN(C)C(=O)NC1(c2ccccc2)CCN(CCC[C@]2(c3ccc(Cl)c(Cl)c3)CCCN(C(=O)c3ccccc3)C2)CC1`, the result was inactive.

For `Oc1ccccc1O`, the result was inactive.

With `CCCCC(CC)CO` (centres undefined), the compound was classed as inactive.

On to `Cc1c(C)c2c(c(C)c1O)CCC(C)(COc1ccc(CC3SC(=O)NC3=O)cc1)O2` (centres undefined), for which the compound was classed as inactive.

With `CCCC[C@H]1CN(CC2CCOCC2)C(=O)OC12CCN(C1(C)CCN(C(=O)c3c(C)ncnc3C)CC1)CC2`, the outcome was inactive.

In the case of `CCCCc1nc2cccnc2n1Cc1ccc(-c2ccccc2-c2nnn[nH]2)cc1`, the call was inactive.

In the case of `CCCCCCC(CCCCCCCCCCC(=O)OCC(COC(C)=O)OC(C)=O)OC(C)=O` (centres undefined), the outcome was inactive.

As for `S=c1[nH]c2ccccc2s1`, the AC50 is 31.9 µM (active).

`CS(=O)(=O)c1ccc([C@@H](C[C@H]2CCC(=O)C2)C(=O)Nc2cnccn2)cc1Cl`: the result was inactive.

With `CCc1nc(N)nc(N)c1-c1ccc(Cl)cc1`, the compound was classed as inactive.

Turning to `COC(=O)[C@H]1[C@H]2C[C@@H]3c4[nH]c5cc(OC)ccc5c4CCN3C[C@H]2C[C@@H](OC(=O)c2cc(OC)c(OC)c(OC)c2)[C@@H]1OC`, the call was inactive.

As for `CCOCCOCCO`, the outcome was inactive.

As for `CN(C)CCCN(C)CCCN(C)C`, the result was inactive.

For the compound `O=[Si]=O`, the compound was classed as inactive.

Consider `CCC(C)N(C)C(=O)c1cc2ccccc2c(-c2ccccc2Cl)n1` (centres undefined), for which the compound was classed as inactive.

As for `O=C(O)c1[nH]n(-c2ccc(S(=O)(=O)O)cc2)c(=O)c1N=Nc1ccc(S(=O)(=O)O)cc1`, the result was inactive.

Consider `CN(C)CCCN1c2ccccc2Sc2ccc(Cl)cc21`, for which the compound was called inactive.

Regarding `COC(=O)CCCC(=O)OC`, the compound was classed as inactive.

On to `Cc1ccc(C(C)(C)C)c(O)c1`, for which the compound was classed as inactive.

As for `CCCCCCCCCCCCCCOS(=O)(=O)O`, the concentration at half-maximal activity (AC50) is 46.9 µM (active).

Regarding `COc1ccc(OC(F)(F)F)cc1CN[C@H]1CCCN[C@H]1c1ccccc1`, the compound was classed as inactive.

The nature of another test: Tanguay_ZF_120hpf_PIG_legacy: (Legacy) Oregon State University Tanguay Lab 120 Hour Post-fertilization zebrafish Assay for Pigmentation Malformation (AID 2283650).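 Further: dechorionated Tropical 5D zebrafish embryos exposed singly from 6 to 120 hpf.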 In outline:
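Brightfield scoring of pigmentation malformation at 120 hpf, recorded as binary present/absent per larva. Exposure: dechorionated 5D wild-type embryos, one per well, static from 6 hpf at 28C, final DMSO 0.64% (vol/vol). Dead embryos not scored.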
As to `NC(=Nc1ccccc1)Nc1ccccc1`, the compound was classed as inactive.

Regarding `CN(C)C(=O)NC1(c2ccccc2)CCN(CCC[C@]2(c3ccc(Cl)c(Cl)c3)CCCN(C(=O)c3ccccc3)C2)CC1`, the compound was called inactive.

As to `Oc1ccccc1O`, the compound was classed as inactive.

Take `Cc1c(C)c2c(c(C)c1O)CCC(C)(COc1ccc(CC3SC(=O)NC3=O)cc1)O2` (centres undefined): the compound was classed as inactive.

Regarding `CCCC[C@H]1CN(CC2CCOCC2)C(=O)OC12CCN(C1(C)CCN(C(=O)c3c(C)ncnc3C)CC1)CC2`, the outcome was inactive.

On to `CCCCCCC(CCCCCCCCCCC(=O)OCC(COC(C)=O)OC(C)=O)OC(C)=O` (centres undefined), for which the compound was classed as inactive.

As to `O=[Si]=O`, the call was inactive.

As to `CCC(C)N(C)C(=O)c1cc2ccccc2c(-c2ccccc2Cl)n1` (centres undefined), the result was inactive.

As for `CN(C)CCCN1c2ccccc2Sc2ccc(Cl)cc21`, the compound was called inactive.

Consider `CC1(C)C(=O)NC(=O)N1CO`, for which the result was inactive.

Turning to `Cc1ccc(C(C)(C)C)c(O)c1`, the compound was called inactive.

For the origin of these results see PubChem BioAssay (EPA / NIEHS).
